High-throughput results: PubChem BioAssay, The Scripps Research Institute Molecular Screening Center
Shown are actives, neighbours in structure and some others; about 3.4% of the full set was active somewhere.
FBW7 act: FBW7 E3 ligase activators, primary screen, biochemical, AlphaScreen, human. F-box/WD repeat-containing protein 7 (Homo sapiens), Q969H0. AlphaScreen FBW7–phospho-cyclin E peptide binding, activator screen. 650,000 compounds, 0.13% hits. normalized activity (activation), % at 26.1 µM; in the data active = normalized activity above about 1.9%;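 note: purified mutant Fbw7 with reduced substrate affinity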
MITF inh: MITF inhibitors, primary screen, biochemical, AlphaScreen, human; Microphthalmia-associated transcription factor (Homo sapiens), O75030; AlphaScreen MITF homodimerization, bead proximity signal; inhibition, % at 2.6 µM; 650,000 compounds, 0.91% hits; in the data active = inhibition above about 50%;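 note: 0% = vehicle wells with protein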
Target sequence (O75030 whole entry, looked up): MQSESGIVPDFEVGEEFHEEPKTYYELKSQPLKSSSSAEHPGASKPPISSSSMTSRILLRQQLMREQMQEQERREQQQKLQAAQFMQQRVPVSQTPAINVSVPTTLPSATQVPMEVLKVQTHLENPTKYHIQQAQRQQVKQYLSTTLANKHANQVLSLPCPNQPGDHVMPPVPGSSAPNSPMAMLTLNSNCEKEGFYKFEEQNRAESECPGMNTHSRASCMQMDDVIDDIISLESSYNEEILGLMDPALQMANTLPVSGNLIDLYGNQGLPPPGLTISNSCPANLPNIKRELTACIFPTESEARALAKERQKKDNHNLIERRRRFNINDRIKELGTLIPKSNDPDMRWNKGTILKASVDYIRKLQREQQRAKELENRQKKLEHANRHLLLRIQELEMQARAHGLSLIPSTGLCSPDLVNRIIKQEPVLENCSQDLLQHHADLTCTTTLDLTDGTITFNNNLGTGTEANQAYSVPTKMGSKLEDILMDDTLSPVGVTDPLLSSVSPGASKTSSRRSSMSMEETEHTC
GPR151 ag: activators of human GPR151, primary screen, cell-based, PathHunter beta-arrestin, luminescence | PathHunter beta-arrestin GPR151 cells | 650,000 compounds, 1% hits | activation, % at 11.2 µM | G-protein coupled receptor 151 (Homo sapiens), Q8TDV0; in the data active = activation above about 4.9%;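 note: 0% = median of compound wells and 100% = cells with positive control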
TEAD-YAP block: TEAD-YAP interaction inhibition, primary screen, TEAD-YAP interaction inhibitor project, luminescence, HEK-TIYL cells; TEAD-Gal4/YAP UAS-luciferase luminescence; inhibition, % at 9.12 µM; 640,000 compounds, 1.4% hits; AID 1259422, 2018; in the data active = inhibition above about 32%;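 note: 0% = median of test compound wells and 100% = reference inhibitor wells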
The depositor's hits bear a star.

SMILES | FBW7 act | MITF inh | GPR151 ag | TEAD-YAP block
Cc1ccccc1CNC(=O)CN(C)c1nnc(N2CCCC2=O)s1 | 1 | 11 | 0 | -5
O=c1[nH]c2ccccc2n1CCCN1CCCCC1 | 0 | -5 | 1 | -2
Cc1nc(C)c(C(=O)NC(C)c2cnn(-c3ccccc3C)c2C)s1 (configuration not stated) | 0 | 1 | 2 | 54*
C/C(=N\NC(=O)NC1CCCCC1)c1ccc(O)cc1O | 0 | -5 | 0 | 11
COc1ccc(CNc2ccnc3c(-c4cccc(C(=O)NCCN(C)C)c4)cnn23)cc1 | 0 | 1 | -1 | -52
CCC1=NN2C(=N)/C(=C/c3cccc(OCCOc4ccc(Br)cc4)c3)C(=O)N=C2S1 | 0 | -6 | -1 | -76
CCCC(=O)Oc1ccc2ccc(=O)oc2c1 | 0 | -11 | -2 | -4
O=C(c1ccco1)N1CCN(c2ncc(-c3cccnc3)n3ccnc23)CC1 | 2.3* | -24 | 1 | -70
CCN1/C(=C/c2c3ccccc3cc[n+]2CC)C=Cc2ccccc21 | 0 | 22 | 1 | 89*
Clc1ccc2nc(NCCN3CCOCC3)nc(-c3ccccc3)c2c1 | 0 | -4 | 0 | 38*
COCCNC(=S)N/N=C/c1ccc(N2CCOCC2)cc1 | 0 | -1 | -1 | 64*
COC(=O)c1cnc(N2CCCCCC2)c2ccccc12 | 0 | 3 | -1 | -19
COCCNC(=O)C1CCCN(Cc2nc(-c3ccc(OC)cc3)oc2C)C1 (configuration not stated) | 0 | 8 | 2 | -8
CCCCN(C)C1CCN(C(=S)Nc2ccc(OC)cc2)CC1 | 0 | -2 | 0 | 3
COc1cccc(/C=c2/sc3nc4ccccc4n3c2=O)c1 | 0 | -1 | -1 | 50*
Cc1cccc(C(=O)NCC(=O)NNC(=O)CSc2nc3ccccc3s2)c1 | 0 | 10 | -1 | 4
CCC(Sc1nc2n[nH]c(C)c2c(=N)n1-c1cccc(Cl)c1)C(=O)N1CCCC1 (configuration not stated) | 0 | 27 | 1 | 49*
CCOC(=O)C1=C(C)NC2=C(C(=O)C(C(=O)OC)C(C)C2)C1c1ccc(C)cc1 (configuration not stated) | 1 | 10 | -2 | -1
Cc1cc(C)n(CCNC2CCN(c3cccc(NC(=O)C4CC4)c3)CC2)n1 | 0 | -4 | -1 | -13
CN1CCN(C(=O)c2ccc(-c3nc(NCc4nc5ccccc5[nH]4)c4ncn(-c5ccsc5)c4n3)cc2)CC1 | 0 | -6 | -1 | 59*
NC1=NC(=O)/C(=C\c2ccc(-c3cccc(C(=O)O)c3)o2)S1 | 1 | 58* | -1 | 44*
Nc1c(C(=O)Nc2ccc(Oc3ccccc3)cc2)sc2nc3c(cc12)C(=O)CCC3 | 0 | 25 | 0 | 37*
O=C(N/N=C\c1ccc([N+](=O)[O-])s1)c1cncc(Br)c1 | 0 | 10 | -1 | 65*
CCOc1ccc(NC(=O)CSc2nc3n[nH]c(C)c3c(=N)n2-c2ccc(OCC)cc2)cc1 | 0 | 1 | -1 | 30
Cn1c(=O)n(Cc2cccc(Cl)c2)c(=O)c2c1nc1n2CCCN1C1CCCCC1 | 0 | 1 | -1 | -7
SMILES | FBW7 act | MITF inh | GPR151 ag | TEAD-YAP block
Cc1ccc(NC(=O)C2C3C=CC4(O3)C2C(=O)N(CCC2=CCCCC2)C4C(=O)NC2CCCCC2)cc1 (configuration not stated) | 0 | -3 | 0 | -8
COc1cc(Nc2nc(Cl)nc3c2ncn3-c2ccsc2)cc(OC)c1OC | 0 | 10 | 1 | 35*
COc1ccccc1CC(=O)Nc1ccc(C)cc1C | 0 | -13 | -2 | -2
CN(C)CCNc1ccnc2c(-c3ccccc3F)cnn12 | 0 | -3 | -2 | 63*
C/C(=N/Nc1nc(-c2ccccc2)cs1)C(C)(C)C | 0 | 4 | 0 | 61*
COc1cc(/C=N/NC(=O)c2cc(OC)c(OC)c(OC)c2)ccc1O | 0 | 1 | 1 | 56*
O=C(Nc1ccc(F)cc1)N1CCN(c2ccc(Nc3ccncc3)nn2)CC1 | 0 | -17 | 0 | -2
O=C(CCn1c(=O)oc2ccccc21)N1CCCc2ccccc21 | 0 | 9 | 0 | 0
COc1cc(/C=C2\SC(N)=NC2=O)ccc1OCC(=O)Nc1ccc(C)cc1 | 0 | 12 | -1 | 34*
CCSCCOC(=O)C1=C(C)NC2=C(C(=O)C(C(=O)OC)C(C)C2)C1c1coc2ccc(C)cc2c1=O (configuration not stated) | 0 | 1 | -1 | 1
CN(CCc1ccccc1)C(=O)c1ccc2c(c1)CC(c1nc3ccc(-c4ccnc(N)n4)cc3[nH]1)CO2 (configuration not stated) | 0 | -14 | 2 | 73*
CC(=O)c1cccc(-c2nc(NCCCN3CCCC3=O)c3ncn(-c4ccsc4)c3n2)c1 | 1 | -10 | 1 | 58*
O=C(COc1cccc(Cl)c1)Nc1ccccc1[N+](=O)[O-] | 0 | -4 | 2 | 32*
CCCCN(C)C(=O)CSc1nc(NC2CCCCC2)c2ccccc2n1 | 0 | 1 | 3 | -6
COc1cc(C(=O)N(Cc2cccs2)C2CCS(=O)(=O)C2)cc(OC)c1OC (configuration not stated) | 0 | 8 | 1 | 6
Cc1ccc(NC(=O)c2cccc(Br)c2)c(Br)c1 | 2.5* | 8 | 1 | -52
O=C(Nc1ccc2oc(-c3cccc(Cl)c3Cl)nc2c1)c1ccc(Br)o1 | 0 | 12 | -1 | -11
Cc1ccc(N2CC(C(=O)Nc3nccs3)CC2=O)cc1Cl (configuration not stated) | 0 | 5 | 2 | 61*
O=C(Nc1cccc(NC(=O)c2ccccc2I)c1)c1cccs1 | 0 | 14 | -1 | 4
C=CCN1C=C/C(=C\C=C(C#N)C#N)c2ccccc21 | -2 | 68* | -2 | 13
CSc1ccc(CN2CCCC(C(=O)Nc3cccc(-n4cnnn4)c3)C2)cc1 (configuration not stated) | 0 | 1 | -1 | 37*
COc1cccc(NC(=O)CSCc2cccc(Br)c2)c1 | 0 | 11 | 1 | -21
Cc1ccc(OCC(=O)Nc2ccc(-c3nc4ccc(C)cc4s3)cc2)cc1 | 0 | 6 | 0 | -17
Cc1sc(NC(=O)CCCC(=O)O)c(C(N)=O)c1-c1ccccc1 | 0 | 1 | 0 | 45*
CSc1cnn(-c2ccccc2)c(=O)c1SC | 1.9* | 7 | 1 | 5
SMILES | FBW7 act | MITF inh | GPR151 ag | TEAD-YAP block
COc1ccc(CCNC(=O)c2cccc(Nc3ccncc3)n2)cc1 | 0 | -2 | 4 | 2
O=C(NNC(=S)NCC1CCCO1)C(Sc1ccccc1)c1ccccc1 (configuration not stated) | 2.2* | 2 | 1 | 1
CCOC(=O)/C(C#N)=C/C1=C(N2CCOCC2)C(=C\c2ccccc2)/CC1 | -1 | 51* | 0 | -2
O=C(CSc1nc2ccccc2nc1Cc1cccc([N+](=O)[O-])c1)NCc1ccccc1 | 0 | 2 | -1 | -1
Fc1cccc(F)c1Nc1ccc(Br)cn1 | 0 | 11 | -1 | 0
O=C(CSc1nnc(-c2ccccc2)n1Cc1ccco1)N1CCCC1 | 0 | 20 | 1 | 3
COC(=O)c1ccc(OC(=O)CCc2ccccc2)cc1 | 0 | 7 | 0 | -1
CCn1cccc/c1=N\c1cccc[n+]1CC | 0 | 1 | 2 | 50*
Cc1nnc(N/N=C/c2c(O)ccc3ccccc23)[nH]c1=O | 0 | -18 | 0 | 89*
